Results from the supplement of paper PMC6555819.

Legend:
Assay in all cases: PBM binding z-score (relative to random genomic background probes); higher = stronger binding; sequences stand for … in GC…GCGATTGACAGCGTAGAATGAAGG
[1] = tested on: FXR:RXRa (NR concentration 270 nM, RXRa partner concentration 90 nM)
How it was run: (§1)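 Binding z-scores were set against random background probes. The data came from custom Agilent 4×180K protein-binding microarrays carrying double-stranded probes with 34-nt variable regions, incubated 1 h with ligand-free nuclear receptor dimers. Partner-specific antibodies detected binding, and scanned fluorescence was regression-normalized.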

[2] = tested on: LXRa:RXRa (NR concentration 270 nM, RXRa partner concentration 90 nM)
How it was run: as §1

[3] = tested on: LXRa homodimer (NR concentration 270 nM)
How it was run: as §1

[4] = tested on: LXRb:RXRa (NR concentration 270 nM, RXRa partner concentration 90 nM)
How it was run: as §1

[5] = tested on: LXRb homodimer (NR concentration 270 nM)
How it was run: as §1

[6] = tested on: PPARa:RXRa (NR concentration 270 nM, RXRa partner concentration 90 nM)
How it was run: as §1

[7] = tested on: PPARg:RXRa (NR concentration 180 nM, RXRa partner concentration 90 nM)
How it was run: as §1

[8] = tested on: PPARg:RXRa 270nM:90nM, anti-RXR (NR concentration 270 nM, RXRa partner concentration 90 nM)
How it was run: as §1

[9] = tested on: PPARg:RXRa 30nM:10nM, anti-RXR (NR concentration 30 nM, RXRa partner concentration 10 nM)
How it was run: as §1

[10] = tested on: PPARg:RXRa 90nM:30nM, anti-RXR (NR concentration 90 nM, RXRa partner concentration 30 nM)
How it was run: as §1

[11] = tested on: PPARg:RXRa DBDmut IVT, anti-RXR (DBD mutation: RXRa K156A/R161A, NR concentration 270 nM, RXRa partner concentration 90 nM)
How it was run: as §1

[12] = tested on: PPARg:RXRa IVT, anti-PPARg (NR concentration 270 nM, RXRa partner concentration 90 nM)
How it was run: as §1

[13] = tested on: PPARg DBDmut:RXRa IVT, anti-PPARg (DBD mutation: PPARg1 K132A/R137A, NR concentration 270 nM, RXRa partner concentration 90 nM)
How it was run: as §1

[14] = tested on: PPARg DBDmut IVT, anti-PPARg (DBD mutation: PPARg1 K132A/R137A, NR concentration 270 nM)
How it was run: as §1

[15] = tested on: PPARg homodimer (NR concentration 180 nM)
How it was run: as §1

[16] = tested on: PXR:RXRa (NR concentration 270 nM, RXRa partner concentration 90 nM)
How it was run: as §1

[17] = tested on: PXR homodimer (NR concentration 270 nM)
How it was run: as §1

[18] = tested on: RARa:RXR (NR concentration 270 nM, RXRa partner concentration 90 nM)
How it was run: as §1

[19] = tested on: RARa homodimer (NR concentration 270 nM)
How it was run: as §1

[20] = tested on: RARb:RXRa (NR concentration 270 nM, RXRa partner concentration 90 nM)
How it was run: as §1

Sequence	PBM binding z-score [1]	PBM binding z-score [2]	PBM binding z-score [3]	PBM binding z-score [4]	PBM binding z-score [5]	PBM binding z-score [6]	PBM binding z-score [7]	PBM binding z-score [8]	PBM binding z-score [9]	PBM binding z-score [10]	PBM binding z-score [11]	PBM binding z-score [12]	PBM binding z-score [13]	PBM binding z-score [14]	PBM binding z-score [15]	PBM binding z-score [16]	PBM binding z-score [17]	PBM binding z-score [18]	PBM binding z-score [19]	PBM binding z-score [20]
ACTTACTGGTCAACGAGGTTATAGCACGCGTATA	1.24	1.44	0.897	1.62	0.859	1.88	1.04	1.16	1.29	1.29	1.29	1.65	1.75	1.91	1.38	1.89	0.901	2.03	1.23	2.09
ACTTACGGGTCAACGAGGTTATAGCACGCGTATA	6.51	5.39	0.989	4.36	0.794	5.52	5.71	5.48	2.87	4.14	3.5	4.09	1.65	1.55	2.55	5.1	3.34	5.39	1.16	4.13
GATGCTAGGTCAACTGATGGTCAGCTAAAGCTCG	3.82	3.15	0.377	2.11	0.0631	3.62	2.79	2.97	0.474	1.77	3.82	3.75	-0.0408	-0.329	1.48	1.45	-0.415	2.58	-0.157	4.11
CAAGCTAGGTCACAGAGGTCAAAGTCCGTGCGTA	7.59	6.83	7.42	6.28	1.9	5.99	6.86	6.52	3.68	5.83	5.16	5.87	0.564	0.34	6.23	6.96	12.1	8.03	2.55	5.47
TCGAGTAGGTTATTCGGGGCATTCAGCCAACATA	1.16	1.05	0.0577	1.51	-0.7	1.69	0.35	1.19	1.13	1.07	3.04	2.49	-0.276	-0.446	-0.00227	0.948	0.669	0.746	-0.612	0.781
CAAACTAGGTCAAGAGGTCCAAGTCCGCTTCCCG	3.7	2.26	0.265	1.6	0.102	4.52	7.57	6.68	4.65	6.56	8.55	8.32	1.57	0.903	1.86	1.58	0.285	2.21	0.1	4.02
CCTTACGGGTCACTCACAGGTTATAGCATTTGGA	4.95	4.32	0.653	3.67	0.243	5.1	4.15	3.82	1.29	2.78	3.1	3.43	0.37	0.401	3.21	3.56	0.559	4.46	1.29	3.77
TGCATGAGGTTAAAGATCAGGGAACGTGGCGTCG	3.2	2.84	0.267	1.84	0.579	3.89	4.03	4.6	2.43	4.38	0.0827	1.55	0.0491	0.396	1.07	2.23	0.0644	2.93	0.611	2.23
CAGCCTAGGTCAGGACCAGTATAGGAGGAACGTT	1.48	0.848	-0.0859	0.663	-0.972	1.94	0.905	0.922	-0.12	0.355	1.07	1.37	-0.507	-1.17	0.861	0.277	-0.104	0.885	0.139	3.26
CGAACTAGGTCACGGACAGTGAATCTCCGCACGC	4.87	3.34	0.231	2.64	-0.137	5.68	9.36	7.68	5.94	7.84	8.66	9.1	8.25	6.07	4.94	2.4	-0.165	3.61	1.22	4.35
CCTATTAGTTGACCATAAGGGCGACCGAAGCTCG	0.484	0.482	0.301	0.554	0.545	0.197	0.29	0.138	-0.288	0.134	0.603	0.201	-0.102	0.933	2.13	0.235	0.541	0.509	1.68	0.951
GCTATTAGTTGAAAGGTCAACCGAATGATTCTCG	5.42	6.07	4.71	5.26	1.55	5.77	7.71	6.96	6.56	7.52	1.5	3.85	0.539	0.804	3.47	5.54	1.29	6.55	1.86	4.97
ATCTCTAGGTCAAGTTCAGTGAAAGATCGATAGA	5.11	5.65	4.79	3.98	3.26	4.74	5.82	5.4	2.79	4.77	6.76	6.5	2.13	1.61	2.41	3.45	2.13	3.16	1.74	4.55
TAGCCTAGATCATGGGCCAGTATACCACGCGAAC	-0.688	-0.764	-0.759	-0.614	-0.395	-0.574	0.555	-0.555	-0.628	-0.462	0.188	0.69	-0.074	-0.614	-1.13	-0.835	-0.709	-0.943	-0.47	-0.479
CGAACGAGGGCATGAGTTGATAACAAATGCCGAT	0.424	0.218	-0.205	0.254	-0.653	1.44	1.53	1.35	0.389	0.841	2.8	1.8	0.105	-0.206	0.149	0.497	0.164	0.612	-0.168	1.83
GCTATTAGTTAAAAGGGCAACCGAATGATTCTCG	0.183	0.439	0.409	0.624	-0.5	2.02	1.84	3.45	1.77	3.13	0.433	0.998	0.676	-0.168	1.15	0.537	0.39	0.874	1.2	1.97
TCTAGTTGGTCTCGGAGGTCACACACGACGGGTA	2.68	3	2.28	3.18	0.844	3.52	1.68	3.05	3.33	3.13	1.7	2.32	1.38	1.29	2.19	4.11	0.901	4.22	0.998	3.35
ATCTCTAGGTAAGACACAGTTCAGTGAAGAACGC	0.376	1.1	1.08	0.767	1.15	0.964	1.03	1.98	0.784	1.72	2.01	1.34	1.21	1.33	1.82	1.31	1.06	0.786	1.69	0.924
TCTATTGGTTGATTAGGGCAACCGAAACAGCGGA	0.575	0.37	-0.105	0.525	0.775	0.817	0.0989	1.86	3.2	2.59	1.96	1.31	1.58	0.647	1.38	0.573	0.277	0.835	0.652	1.06
AGACAAAGTTCATCTAGGTAACGTAAGATATGCT	6.83	6.21	5.23	3.92	1.56	4.91	4.69	4.99	1.93	3.69	1.22	3.2	1.33	1.93	3.1	5.34	6.29	4.17	1.38	4.98
AAATGTAGGTTACATCCGGGTCATTCAGGCTATG	2.37	4.34	1.56	2.86	0.424	4.62	6.92	5.78	2.95	5.22	8.29	8.08	3.52	2.02	2.68	3.79	2.33	3.75	1.1	2.28
GCTGCTAGGTCAACTGATGGTCAGCTCAAGCTCG	4.04	3.02	0.195	2.03	0.0529	3.43	2.32	2.98	0.574	1.74	4.88	3.98	-0.00259	-0.768	2.12	1.66	-0.637	2.9	-0.413	4.23
AATACAGGGTCACTAGGGCAGAGTAGGTACGAAT	6.65	5.17	1.38	4.23	1.51	5.86	8.85	6.78	3.79	6.46	4.88	6.25	2.07	2.29	3.08	3.51	1.1	4.65	1.32	4.27
GCAGACAGCTGAAACGCAGGTAACTCAGGGTGGC	-0.689	-0.548	-0.369	-1.06	-1.49	-0.559	0.436	-0.461	-0.695	-0.928	-0.593	-0.619	-0.401	-0.834	-1.24	-0.942	-0.526	-0.648	-0.637	-0.402
CATATAGGGTCAGCTAGGCCAGAGTAGGGACGGC	4.43	3.32	-0.142	2.24	0.223	4.44	3.29	3.31	0.812	2.26	2.06	2.63	1.01	0.805	1.9	2.17	-0.332	3.31	0.466	3.96
GCTAACGGGTCAAAGGTTATAGCATGAATAGAAT	7.39	5.26	0.513	5.21	0.0725	6.84	10.4	8.58	9.26	9.13	3.51	5.64	0.399	0.838	1.81	5.59	0.2	7.51	0.254	4.19
CCTCGGAGGGCAGAAGGTCAGAGCTGTCCGCTTT	1.58	1.92	-0.356	1.12	-1.06	2.48	0.613	2.48	-0.473	1.44	0.357	0.981	-1.69	-1.6	0.905	1.94	-0.405	2.53	-0.604	3.69
TCGACTAGGTTAGTCGGGGCATTCAGCCAACATA	-0.0811	-0.0624	-0.672	-0.0911	-0.943	0.668	0.144	1.05	1.49	1.12	2.49	2.12	-0.552	-0.496	-0.609	0.117	-0.422	0.0483	-1.11	0.662
